# This is part of a sample that, as a whole, favours compounds with a hit. Of some 79,000 tested, about 15% had one in any assay. Unmarked numbers belong to inactive results. The source made the active and inactive calls. Rule as the data show it: active = growth inhibition above about 70%; inactive = the rest.
# Key:
# [1] = NCI Yeast Anticancer Drug Screen. Data for the rad52 strain (AID 147);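 also: 0% = growth of vehicle-treated control cultures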; details: S. cerevisiae rad52 mutant growth inhibition, hits give high values
# Outline: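 Yeast strain carrying a DNA damage repair alteration was exposed to test compounds. Growth inhibition was measured relative to vehicle-treated controls.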
# [2] = NCI Yeast Anticancer Drug Screen. Data for the wt1 strain (AID 149);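 also: 0% = growth of vehicle-treated wt1 cultures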; details: S. cerevisiae wt1 strain (SPY 50644) growth inhibition, hits give high values
# Outline: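 Measured: growth of wt1 yeast under compound versus vehicle treatment, reported as inhibition.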
# [3] = NCI Yeast Anticancer Drug Screen. Data for the mgt1 strain (AID 153); details: S. cerevisiae mgt1 mutant growth inhibition, hits give high values
# Outline: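 Yeast mgt1 strain (DNA repair/cell-cycle alteration panel) exposed to compounds; growth inhibition measured relative to vehicle-treated controls.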
# [4] = NCI Yeast Anticancer Drug Screen. Data for the rad50 strain (AID 155);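 also: 0% = growth of vehicle-only cultures of the same strain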; details: S. cerevisiae rad50 strain growth inhibition, hits give high values
# Outline: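 Growth of the mutant yeast was measured after compound exposure and referenced to vehicle-treated cultures.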
# [5] = NCI Yeast Anticancer Drug Screen. Data for the mec2-1 strain (AID 157); details: S. cerevisiae mec2-1 strain, hits give high values
# Outline: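 mec2-1 yeast strain, carrying an alteration in DNA damage repair or cell cycle control, was exposed to compounds; growth inhibition was measured relative to vehicle-treated controls.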
# [6] = NCI Yeast Anticancer Drug Screen. Data for the rad14 strain (AID 159);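 also: 0% = growth of vehicle-treated control cultures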; details: S. cerevisiae rad14 strain growth inhibition, hits give high values
# Outline: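 Here, inhibition of yeast growth was measured after compound exposure, using a strain with a genetic defect in DNA damage repair and vehicle-treated cultures as the reference.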
# [7] = NCI Yeast Anticancer Drug Screen. Data for the sgs1 mgt1 strain (AID 161);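 also: 0% = growth of cultures given vehicle only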; details: S. cerevisiae sgs1 mgt1 strain, hits give high values
# Outline: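 Percent growth inhibition was derived by comparing compound-exposed mutant yeast with vehicle-exposed cultures. The strain carries alterations in DNA damage repair.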
# [8] = NCI Yeast Anticancer Drug Screen. Data for the CLN2oe strain (AID 163);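 also: 0% = growth of vehicle-only control cultures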; details: S. cerevisiae CLN2oe strain, hits give high values
# Outline: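 Yeast cells carrying a defined cell-cycle control alteration were exposed to test compounds. Growth inhibition was scored against vehicle-treated control cultures.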
# [9] = NCI Yeast Anticancer Drug Screen. Data for the cln2 rad14 strain (AID 165);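 also: 0% = growth equal to vehicle treated cultures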; details: S. cerevisiae cln2 rad14 strain, hits give high values
# Outline: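 Yeast carrying cln2 and rad14 alterations (cell cycle control and DNA damage repair) were exposed to compounds. Growth inhibition was measured against vehicle-treated controls.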
# [10] = NCI Yeast Anticancer Drug Screen. Data for the bub3 strain (AID 167); details: S. cerevisiae bub3 mutant strain, hits give high values
# Outline: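 Whole-cell yeast assay. The mutant strain was incubated with compounds, and growth inhibition was determined by comparison with vehicle-treated cells.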
# [11] = NCI Yeast Anticancer Drug Screen. Data for the wt2 strain (AID 169);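 also: 0% = growth of vehicle-treated yeast cultures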; details: S. cerevisiae wt2 strain growth inhibition, hits give high values
# Outline: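 Yeast cells were exposed to test compounds, and growth inhibition was measured relative to vehicle-treated controls.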
# [12] = NCI Yeast Anticancer Drug Screen. Data for the mlh1 strain (AID 171);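 also: 0% = growth of vehicle-treated control cultures of the same strain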; details: S. cerevisiae mlh1 strain growth inhibition, hits give high values
# Outline: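 Yeast carrying a defined genetic alteration in DNA damage repair or cell cycle control were exposed to test compounds. Growth inhibition was measured relative to vehicle-treated controls.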
# [13] = NCI Yeast Anticancer Drug Screen. Data for the sgs1 strain (AID 173);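 also: 0% = growth of vehicle-only control cultures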; details: S. cerevisiae sgs1 mutant, hits give high values
# Outline: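 Yeast mutant strains carrying defined defects in DNA damage repair or cell cycle control were exposed to test compounds. Growth inhibition was scored against vehicle-treated controls.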
# [14] = NCI Yeast Anticancer Drug Screen. Data for the mlh1 rad18 strain (AID 175); details: S. cerevisiae mlh1 rad18 strain growth inhibition, hits give high values
# Outline: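 Growth inhibition of the yeast strain was measured after compound exposure and expressed relative to vehicle-treated controls. The strain carries defined defects in DNA damage repair.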
# [15] = NCI Yeast Anticancer Drug Screen. Data for the rad18 strain (AID 177); details: S. cerevisiae rad18 mutant growth inhibition, hits give high values
# Outline: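 Yeast carrying a defined DNA damage repair alteration were exposed to compounds. Growth inhibition was expressed relative to vehicle-treated controls.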
# [16] = at 5.0 µM (retest, dose inferred, filed as 0.5)
# [17] = at 50.0 µM (retest, dose inferred, filed as 5.0)
smiles,measurement,setting,value
CCc1c(Cl)c(C)cc(O)c1Cl,growth inhibition,[1]; at 1.2 µM,4%
same,growth inhibition,[1]; at 3.7 µM,-9%
same,growth inhibition,[1]; at 11.0 µM,8%
same,growth inhibition,[1]; at 33.0 µM,22%
same,growth inhibition,[1]; at 100.0 µM,96% (active)
same,growth inhibition,[2]; at 1.2 µM,-31%
same,growth inhibition,[2]; at 3.7 µM,-18%
same,growth inhibition,[2]; at 11.0 µM,-33%
same,growth inhibition,[2]; at 33.0 µM,-33%
same,growth inhibition,[2]; at 100.0 µM,72% (active)
same,growth inhibition,[3]; at 1.2 µM,19%
same,growth inhibition,[3]; at 3.7 µM,5%
same,growth inhibition,[3]; at 11.0 µM,29%
same,growth inhibition,[3]; at 33.0 µM,49%
same,growth inhibition,[3]; at 100.0 µM,95% (active)
same,growth inhibition,[4]; at 1.2 µM,-27%
same,growth inhibition,[4]; at 3.7 µM,-30%
same,growth inhibition,[4]; [16],38%
same,growth inhibition,[4]; at 11.0 µM,-27%
same,growth inhibition,[4]; at 33.0 µM,23%
same,growth inhibition,[4]; [17],91% (active)
same,growth inhibition,[4]; at 50.0 µM,91.4% (active)
same,growth inhibition,[4]; at 100.0 µM,94% (active)
same,growth inhibition,[5]; at 1.2 µM,-10%
same,growth inhibition,[5]; at 3.7 µM,1%
same,growth inhibition,[5]; [16],46%
same,growth inhibition,[5]; at 11.0 µM,5%
same,growth inhibition,[5]; at 33.0 µM,12%
same,growth inhibition,[5]; [17],94% (active)
same,growth inhibition,[5]; at 50.0 µM,84.7% (active)
same,growth inhibition,[5]; at 100.0 µM,93% (active)
same,growth inhibition,[6]; at 1.2 µM,-8%
same,growth inhibition,[6]; at 3.7 µM,-46%
same,growth inhibition,[6]; at 11.0 µM,-19%
same,growth inhibition,[6]; at 33.0 µM,4%
same,growth inhibition,[6]; at 100.0 µM,90% (active)
same,growth inhibition,[7]; [16],-26%
same,growth inhibition,[7]; [17],46%
same,growth inhibition,[7]; at 50.0 µM,86.2% (active)
same,growth inhibition,[8]; at 1.2 µM,-7%
same,growth inhibition,[8]; at 3.7 µM,-18%
same,growth inhibition,[8]; at 11.0 µM,-4%
same,growth inhibition,[8]; at 33.0 µM,6%
same,growth inhibition,[8]; at 100.0 µM,75% (active)
same,growth inhibition,[9]; [16],32%
same,growth inhibition,[9]; [17],44%
same,growth inhibition,[9]; at 50.0 µM,77.2% (active)
same,growth inhibition,[10]; at 1.2 µM,-8%
same,growth inhibition,[10]; at 3.7 µM,-19%
same,growth inhibition,[10]; [16],3%
same,growth inhibition,[10]; at 11.0 µM,-7%
same,growth inhibition,[10]; at 33.0 µM,20%
same,growth inhibition,[10]; [17],53%
same,growth inhibition,[10]; at 50.0 µM,92.6% (active)
same,growth inhibition,[10]; at 100.0 µM,85% (active)
same,growth inhibition,[11]; at 1.2 µM,-35%
same,growth inhibition,[11]; at 3.7 µM,-30%
same,growth inhibition,[11]; at 11.0 µM,-26%
same,growth inhibition,[11]; at 33.0 µM,-9%
same,growth inhibition,[11]; at 100.0 µM,92% (active)
same,growth inhibition,[12]; at 1.2 µM,6%
same,growth inhibition,[12]; at 3.7 µM,-7%
same,growth inhibition,[12]; at 11.0 µM,12%
same,growth inhibition,[12]; at 33.0 µM,19%
same,growth inhibition,[12]; at 100.0 µM,82% (active)
same,growth inhibition,[13]; at 1.2 µM,-4%
same,growth inhibition,[13]; at 3.7 µM,-4%
same,growth inhibition,[13]; at 11.0 µM,5%
same,growth inhibition,[13]; at 33.0 µM,33%
same,growth inhibition,[13]; at 100.0 µM,91% (active)
same,growth inhibition,[14]; [16],35%
same,growth inhibition,[14]; [17],85% (active)
same,growth inhibition,[14]; at 50.0 µM,89.5% (active)
same,growth inhibition,[15]; at 1.2 µM,-20%
same,growth inhibition,[15]; at 3.7 µM,6%
same,growth inhibition,[15]; at 11.0 µM,-23%
same,growth inhibition,[15]; at 33.0 µM,-46%
same,growth inhibition,[15]; at 100.0 µM,50%

# — PubChem BioAssay (NCI)
